Compound activity (PubChem BioAssay)
AmpC detergent: qHTS Inhibitors of AmpC Beta-Lactamase (assay with detergent); P00811; AmpC hydrolysis of nitrocefin, absorbance 480 nm, 0.01% Triton; Potency, µM (top dose mostly 114 µM), usual class: inhibitors; hit rate 0.041% among 370,000; also: nearly all actives have a fitted effect of over 25% in size
Target sequence (P00811 whole entry, looked up): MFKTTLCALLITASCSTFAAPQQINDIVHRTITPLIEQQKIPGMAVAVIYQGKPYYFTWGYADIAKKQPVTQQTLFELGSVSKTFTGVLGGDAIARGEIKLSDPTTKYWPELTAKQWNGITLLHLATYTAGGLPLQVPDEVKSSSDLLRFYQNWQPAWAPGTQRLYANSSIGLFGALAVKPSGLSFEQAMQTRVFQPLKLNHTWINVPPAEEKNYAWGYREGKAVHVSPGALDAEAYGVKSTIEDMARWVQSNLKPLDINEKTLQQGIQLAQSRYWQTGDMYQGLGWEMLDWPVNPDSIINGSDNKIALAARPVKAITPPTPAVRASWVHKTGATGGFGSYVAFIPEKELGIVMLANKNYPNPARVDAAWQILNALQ
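AmpC (5.3 nM in the dispensed reagent) in 20 mM phosphate pH 7.0 with 0.01% (detergent screen) or 0.0001% Triton X-100 was preincubated with compounds for 15 min at room temperature. Nitrocefin was then added from an 800 uM solution, and hydrolysis was followed at 480 nm.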
FMDV antiviral: High Throughput Screening for Foot and Mouth Disease Virus Antivirals; AID 1159524, 2015; FMDV antiviral cell-based qHTS; hit rate 1.2% among 410,000; Potency, µM (doses to about 57.9 µM), hits mostly inhibitors; calls by dose curve; tested in HEK293T cells; also: read-out not given here; nearly all actives have a fitted effect of over 45% in size
HCV inhibitor: qHTS Assay for Inhibitors of Hepatitis C Virus (HCV) | AID 651820, 2012 | Potency, µM (top dose mostly 41.8 µM), usual class: inhibitors | hit rate 3.4% among 340,000 | Huh7.5.1 HCVcc-Cre infection, luciferase reporter, 44 h
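Seed cells (1,000/well) for 4 h; treat with compound and infect with HCVcc-Cre, moi about 0.5. Incubate 44 h, then detect luciferase activity.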
HCMV inh: qHTS Assay for inhibitors of the human cytomegalovirus (HCMV). HFF cells, HCMV-luciferase reporter, 72 h; hits give low values. activity change, negative = inhibition, % at 57.5 µM. hit rate 4.5% among 410,000. AID 1259415, 2018; in the data active = activity change below about -60%; inconclusive = no clear call, values can overlap the other calls; inactive = above about -39%
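Two-dose cell screen: HFF monolayers treated with compounds and infected with luciferase-expressing HCMV at 1 PFU/cell, 72 h at 37C, then lysed for luciferase measurement.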
AmpC inh no detg: qHTS Inhibitors of AmpC Beta-Lactamase (assay without detergent) | P00811 | AmpC nitrocefin hydrolysis, absorbance 480 nm, 0.0001% Triton | Potency, µM (series often up to 57.1 µM), usual class: inhibitors | hit rate 0.52% among 330,000; also: nearly all actives have a fitted effect of over 20% in size
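AmpC (5.3 nM in the dispensed reagent) in 20 mM phosphate pH 7.0 with 0.01% (detergent screen) or 0.0001% Triton X-100 was preincubated with compounds for 15 min at room temperature. Nitrocefin was then added from an 800 uM solution, and hydrolysis was followed at 480 nm.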
Of the large screens only hits and unclear results are named; the others gave an inactive call; ! = not confirmed by another sample. Compounds with a hit are over-represented: about 7.3% of the library has one in this group of screens. Unless noted, calls follow the shape of the dose curve; as a rule, active = well fitted curve in the direction sought with a large enough effect; inconclusive = small, poorly fitted or top-dose-only effect, or another doubt; inactive = no such curve, though single readings can be large; an effect the other way counts as inactive or inconclusive.

O=C(Nc1ccccc1Br)C1CCCN(S(=O)(=O)c2cccc3nsnc23)C1 (stereo not drawn)	FMDV antiviral inconclusive (no result: HCV inhibitor, AmpC inh no detg)
OCC1(Cc2ccc(F)cc2)CCCN(CCc2ccccc2)C1 (stereo not drawn)	none
O=C(CSc1nnnn1-c1cccc(F)c1)NC1CC1	none (no result: AmpC detergent)
Cc1ccc(NC(=O)c2cc(-c3ccco3)nc3ccccc23)cc1S(=O)(=O)N1CCOCC1	none
COc1cc(/C=N/N=C2/NC(=O)C(Cc3ccc(F)cc3)S2)ccc1O (stereo not drawn)	none
CCOC(=O)N1CCC2(CC1)C(C#N)=C(N)Oc1n[nH]c(CSc3ccc(C)cc3)c12	HCV inhibitor inconclusive
COc1cc(C2CC(=O)c3c([nH]c(C(=O)OC4CCCCC4)c3C)C2)cc(OC)c1OC (stereo not drawn)	FMDV antiviral 11µM (no result: HCV inhibitor, AmpC inh no detg)
C[C@@H]1O[C@@H](O[C@H]2C[C@@H](O)[C@]3(CO)[C@H]4[C@H](O)C[C@]5(C)[C@@H](C6COC(=O)C6)CC[C@]5(O)[C@@H]4CC[C@]3(O)C2)[C@H](O)[C@H](O)[C@H]1O (stereo partly drawn)	FMDV antiviral inconclusive, HCV inhibitor 1µM!, HCMV inh -97
CCc1ccc(-n2c(=O)c3c(C)c(C(=O)N(C)C)sc3n(Cc3ccccc3F)c2=O)cc1	none (no result: HCV inhibitor, AmpC inh no detg)
Cn1c(CCN2CCCCC2)nc2cc(NS(=O)(=O)c3ccccc3)ccc21	none
Nc1c(N(CCC2=CCCCC2)C(=O)Cc2ccccc2F)c(=O)[nH]c(=O)n1Cc1ccccc1	HCV inhibitor inconclusive
COc1ccc(-n2c(C)cc(/C=C/c3nc(O)c([N+](=O)[O-])c(=O)[nH]3)c2C)cc1	AmpC detergent inconclusive, HCMV inh -61
Oc1ccc(/C=C/c2ccc3ccccc3n2)cc1	HCV inhibitor inconclusive, HCMV inh -68
COc1ccc(OC)c(NC(=O)Nc2ccc3c(c2)CCC3)c1	HCV inhibitor inconclusive, AmpC inh no detg 8.9µM
CC(C)C(=O)N1CCN(c2nc(-c3ccccc3)c3c(c2C#N)CCCC3)CC1	AmpC detergent inconclusive, FMDV antiviral inconclusive, HCV inhibitor 6.3µM, HCMV inh inconclusive
Cc1nc(SCC(=O)N2CC(=O)Nc3ccccc32)nc(C)c1C	none
Cn1c(CCN2CCN(c3ccccn3)CC2)nc2cc(NS(=O)(=O)c3ccccc3)ccc21	FMDV antiviral inconclusive, HCV inhibitor 10µM, HCMV inh active
Cc1noc(C)c1S(=O)(=O)N1CCN(S(=O)(=O)c2ccccc2C#N)CC1	none
CCC(=O)N(Cc1ccco1)c1nc(-c2ccc(OC)cc2)cs1	HCV inhibitor inconclusive
CC(C)(C)c1ccc(C(=O)NC(=S)NCc2cccnc2)cc1	HCV inhibitor 22.4µM, HCMV inh -77.9
COc1cccc(-c2nc(CS(=O)(=O)CC(=O)NC3CCCc4ccccc43)c(C)o2)c1 (stereo not drawn)	HCV inhibitor 11.2µM, HCMV inh inconclusive
N=c1n(CCN2CCCCC2)c2ccccc2n1CC(O)COc1ccccc1 (stereo not drawn)	FMDV antiviral 39.8µM!, HCV inhibitor 11.2µM
O=S(=O)(c1ccc(F)cc1)N1CCN=C1SCc1cccnc1	HCMV inh -67
C=C1C(=O)C=C2CN(C(=O)c3ccccc3)[C@@](Cc3ccc(F)cc3)(C(=O)OC)[C@@H]12	FMDV antiviral 3.2µM, HCV inhibitor inconclusive (no result: HCMV inh)
CN(Cc1ccccc1)C(=O)CCS(=O)(=O)c1ccc2c(c1)n(C)c(=O)c(=O)n2C	AmpC detergent inconclusive, AmpC inh no detg 0.501µM
Cc1ccc(S(=O)(=O)N2C[C@@H](C)[C@]3(C2)[C@H](O)[C@H](OC(=O)NC2CC2)C[C@H]2C(=O)N(c4ccccc4)C(=O)[C@H]23)cc1	FMDV antiviral inconclusive (no result: AmpC detergent, HCV inhibitor, AmpC inh no detg)
CN(Cc1nc2ccccc2c(=O)[nH]1)C(=O)c1ccc(S(=O)(=O)N2CCCC2)cc1	none
Cn1c2cc(C#N)sc2c2cnn(Cc3ccc(F)cc3)c(=O)c21	AmpC detergent inconclusive (no result: HCV inhibitor)
COc1cccc(NC(=O)c2ccc(N3C(=O)C4CC=C(C)CC4C3=O)cc2)c1 (stereo not drawn)	FMDV antiviral inconclusive, HCV inhibitor inconclusive, HCMV inh -64
Cc1ccc(S(=O)(=O)CCC(=O)Nc2ccc(OC(F)(F)F)cc2)cc1	none (no result: HCV inhibitor, AmpC inh no detg)
CC(Sc1nc(C(C)(C)C)cc(-c2ccccc2)c1C#N)C(=O)Nc1ccccc1 (stereo not drawn)	HCMV inh -64
Cc1cc(C)nc(N2CCN(c3ccc(F)cc3)CC2)n1	AmpC detergent inconclusive, HCV inhibitor 10µM
CCn1c(=O)c2cc(C(=O)NC3CCCCCC3)sc2c2ccccc21	HCMV inh inconclusive (no result: HCV inhibitor, AmpC inh no detg)
O=C(CSc1c2c(nc3cc(Cl)ccc13)CCCC2)NCCCN1CCOCC1	FMDV antiviral inconclusive, HCV inhibitor inconclusive
CC1(C)S[C@@H]2[C@H](N3C(=O)C(c4ccccc4)NC3(C)C)C(=O)N2[C@H]1C(=O)O (stereo partly drawn)	none (no result: AmpC detergent, HCV inhibitor, HCMV inh, AmpC inh no detg)
Cn1nnnc1N=N/C(=N/Nc1ccccc1)c1ccccc1	HCV inhibitor 3.98µM, HCMV inh -85.7
O=C(CCN1C(=O)c2ccccc2S1(=O)=O)Nc1ccc2c(c1)OCCO2	AmpC detergent inconclusive (no result: FMDV antiviral)
CCC(C(=O)Nc1ccccc1OC)n1nc(C)c2sc3ccccc3c2c1=O (stereo not drawn)	none (no result: HCV inhibitor, AmpC inh no detg)
COc1ccc(OC)c(N(CC(=O)NCc2ccccn2)S(C)(=O)=O)c1	none
N#Cc1c(NC(=O)CSc2nc(N)cc(=O)[nH]2)sc2c1CCCCCC2	AmpC detergent inconclusive, HCV inhibitor inconclusive, HCMV inh inconclusive (no result: FMDV antiviral)
O=C(CCCN1CCOCC1)c1ccc2c(c1)OCCO2	none (no result: FMDV antiviral)
CCOC(=O)c1cn(Cc2cccc(Cl)c2)nn1	none
CC[n+]1c(C)cc2c(sc3ccccc32)c1C	HCV inhibitor inconclusive, HCMV inh -100.7
Cc1ccc(C2C=C(c3ccccc3)Nc3nc(N4C(=O)CCC4=O)nn32)cc1 (stereo not drawn)	HCMV inh -62
Cc1ccc(-n2nnnc2SCc2ccc(C(=O)O)cc2)cc1C	AmpC detergent inconclusive
O=C(CNC(=O)c1cccs1)Nc1cccc(S(=O)(=O)N2CCOCC2)c1	none
O=C(Nc1ccc(F)cc1)Nc1nnc(SCC(=O)N2CCCCC2)s1	HCMV inh -75 (no result: HCV inhibitor, AmpC inh no detg)
COc1ccccc1-n1c(CNC(=O)c2ccc(S(=O)(=O)N3CCCCC3)cc2)n[nH]c1=S	HCMV inh -70
O=C(CNc1cccc2ccccc12)N/N=C/c1ccccn1	none
CCc1nc(N(CC)CC)c2oc3ccccc3c2n1	AmpC detergent inconclusive, FMDV antiviral inconclusive, HCV inhibitor inconclusive
CCC(C(=O)NC1CC1)n1nc(C)c2c(C)n(-c3ccc(C)cc3)nc2c1=O (stereo not drawn)	HCV inhibitor inconclusive, HCMV inh inconclusive
S=C(NCc1cccnc1)Nc1ccc(Oc2ccc(Cl)cc2)cc1	HCV inhibitor inconclusive, HCMV inh -61.3
COC(=O)[C@@]1(Cc2ccc(OC)cc2)[C@@H]2C(=CC(=O)[C@H]2CC(=O)C(=O)N(C)C)CN1C(=O)c1ccccc1	FMDV antiviral 25µM, HCV inhibitor 13µM, HCMV inh -80
CCCc1nc2cccnc2n1C1CCN(C(=O)Cn2nccc2C)CC1	none (no result: AmpC detergent, HCV inhibitor, HCMV inh, AmpC inh no detg)
Cc1cc(CNC(=O)c2cnn(-c3ncc4c(n3)-c3ccccc3CC4)c2C2CC2)on1	none (no result: AmpC detergent, HCV inhibitor, HCMV inh, AmpC inh no detg)
CC1CCN(Cc2nnc(-c3cccc(Br)c3)o2)CC1	none
CC(=O)Nc1ccn(-c2ccccc2)n1	AmpC detergent inconclusive
